# PubChem BioAssay (EPA / NIEHS)
# Activity calls are given as the source filed them. Rule for the calls: active = hit-call score of the fitted dose curve at least 0.9, where 1 is the maximum; inconclusive = response in the unintended direction; inactive = score below 0.9.
# Biological target: Androgen Receptor/SRC-1 Co-activator, AR (gene 367) (UniProt P10275)
# Assay: OT_AR_ARSRC1_0960: Odyssey Thera (OT) 16-hour HEK293T Protein-Complementation Assay for Androgen Receptor/SRC-1 Co-activator (AID 2283353);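 note: actives raise the signal above DMSO so potency reflects increased AR and SRC-1 complex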
# Outline: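 Endpoint is gain-of-signal N/C fluorescence ratio in the 488 nm channel versus DMSO, from at least 400 cells per image, measured 16 h post-dosing. Cells: HEK293T stably carrying split-Venus AR/SRC-1 complementation constructs.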
# Sequence of Androgen Receptor/SRC-1 Co-activator, AR (gene 367) (P10275 whole entry, looked up): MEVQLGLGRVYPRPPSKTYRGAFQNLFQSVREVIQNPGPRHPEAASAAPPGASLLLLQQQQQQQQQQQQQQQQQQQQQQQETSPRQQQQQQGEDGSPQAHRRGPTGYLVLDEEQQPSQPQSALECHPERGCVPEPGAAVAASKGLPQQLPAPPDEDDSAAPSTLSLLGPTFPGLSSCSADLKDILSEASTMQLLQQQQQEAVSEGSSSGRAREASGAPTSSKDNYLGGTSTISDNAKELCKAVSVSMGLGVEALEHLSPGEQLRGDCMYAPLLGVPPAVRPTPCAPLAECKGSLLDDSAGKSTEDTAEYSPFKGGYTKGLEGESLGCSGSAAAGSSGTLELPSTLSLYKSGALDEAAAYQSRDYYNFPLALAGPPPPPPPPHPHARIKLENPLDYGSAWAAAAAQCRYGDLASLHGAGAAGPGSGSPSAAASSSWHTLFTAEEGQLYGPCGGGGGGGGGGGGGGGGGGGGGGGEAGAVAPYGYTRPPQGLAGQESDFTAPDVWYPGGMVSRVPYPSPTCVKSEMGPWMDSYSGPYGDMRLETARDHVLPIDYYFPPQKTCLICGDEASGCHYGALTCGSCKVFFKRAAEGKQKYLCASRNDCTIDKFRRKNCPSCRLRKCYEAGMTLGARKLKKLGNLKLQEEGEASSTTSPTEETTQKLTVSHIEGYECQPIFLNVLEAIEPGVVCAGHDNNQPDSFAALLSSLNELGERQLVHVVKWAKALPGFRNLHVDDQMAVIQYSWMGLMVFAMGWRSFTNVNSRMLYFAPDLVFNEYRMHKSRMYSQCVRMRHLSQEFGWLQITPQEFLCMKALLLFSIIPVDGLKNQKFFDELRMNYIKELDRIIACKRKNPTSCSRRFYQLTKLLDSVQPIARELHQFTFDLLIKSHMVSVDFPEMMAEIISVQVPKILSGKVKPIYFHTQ
SMILES,outcome,AC50
CCCCC/C=C\CCC=O,inactive,
CC(C)c1ccc2cc(C(C)C)ccc2c1,inactive,
CC(CC=O)CCCC(C)(C)O (stereo unspecified),inactive,
CC(C)=CCC[C@H](C)CCO,inactive,
CCCc1ccc(OC)cc1,inactive,
CC(C)(C)c1ccc(-c2ccc(C(C)(C)C)cc2)cc1,,77.8 µM (active)
